Laboratory results taken from PubChem BioAssay.
Calls of active or inactive are those of the source.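 Rule for the calls, unless noted: active = inhibition at or above 50% relative to wild type and mutant plate controls; inactive = inhibition below 50%.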

What was measured:
[1] = inhibitors of TNFa-induced NFkB p65 translocation, primary screen, imaging, HUVEC, MLSMR starter and 10KST1 sets (AID 438;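 active = inhibition above 20% together with a positive visual image hit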;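 note: compound added about 3h40 before a 20 min TNFalpha stimulation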;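 for inhibition: signal is the nuclear over cytoplasmic p65 intensity ratio per well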); details: HUVEC TNFa-induced p65 nuclear translocation; cell count: measured here: nuclei count (cytotoxicity indicator), at 2.08 µM unless noted; inhibition: at 2 µM, stronger effect = higher value unless noted
[2] = endothelial E-selectin expression blockers – imaging, HUVEC, immunofluorescence, MLSMR starter and 10KST1 sets, primary screen (AID 487;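 active = visually confirmed hit in the image check and inhibition above 20%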;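 for inhibition: signal is fraction of cell area covered by stained E-selectin grains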;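 for nuclei count: 100% = median nuclei count of all wells on the same plate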); details: HUVEC TNFalpha-induced E-selectin immunofluorescence imaging, at 2 µM; inhibition: stronger effect = higher value; nuclei count: measured here: cell number, toxicity
[3] = Primary imaging screen for DUSP6 inhibitors that restore phospho-Erk in transfected HeLa cells, chemical complementation (AID 609;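 active = compounds giving at least 50% inhibition in the cell-based MKP-3 phosphatase rescue imaging test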;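 for inhibition: phospho-Erk level distribution per well compared with pooled transfected vehicle control wells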); details: HeLa MKP-3 transfected, phospho-Erk imaging KS statistic, at 10 µM
[4] = target: Dual specificity protein phosphatase 6 (Homo sapiens) (UniProt Q16828); assay: as above; details: HeLa MKP-3 transfected, phospho-Erk imaging KS statistic, at 10 µM, stronger effect = higher value
Dual specificity protein phosphatase 6 (Homo sapiens), sequence (Q16828 whole entry, looked up): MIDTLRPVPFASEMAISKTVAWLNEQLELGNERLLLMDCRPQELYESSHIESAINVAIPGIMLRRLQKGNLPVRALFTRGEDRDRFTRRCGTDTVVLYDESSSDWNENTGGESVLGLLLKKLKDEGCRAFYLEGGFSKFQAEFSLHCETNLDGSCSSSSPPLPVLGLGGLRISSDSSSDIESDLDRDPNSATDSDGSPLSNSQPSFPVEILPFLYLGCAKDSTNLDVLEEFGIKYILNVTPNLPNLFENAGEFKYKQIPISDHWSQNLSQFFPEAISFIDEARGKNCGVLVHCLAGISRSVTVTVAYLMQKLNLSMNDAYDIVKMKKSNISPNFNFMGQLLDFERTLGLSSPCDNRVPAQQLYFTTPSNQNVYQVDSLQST

[5] = target: Voltage-gated potassium channel subunit beta-2 (Rattus norvegicus) (UniProt P62483); assay: inhibitors of rat Kvbeta2 reductase activity – biochemical, NADPH fluorescence, primary screen (AID 622;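 active = fluorescence slope higher than the sample average by over 3 SD, cut at about -0.22 in these data, passing the limit was not always enough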;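 note: slope of raw intensity against log time taken from 70 to 1610 s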); details: recombinant KvBeta, 4-cyanobenzaldehyde reduction, at 10 µM, stronger effect = higher value
Voltage-gated potassium channel subunit beta-2 (Rattus norvegicus), sequence (P62483 whole entry, looked up): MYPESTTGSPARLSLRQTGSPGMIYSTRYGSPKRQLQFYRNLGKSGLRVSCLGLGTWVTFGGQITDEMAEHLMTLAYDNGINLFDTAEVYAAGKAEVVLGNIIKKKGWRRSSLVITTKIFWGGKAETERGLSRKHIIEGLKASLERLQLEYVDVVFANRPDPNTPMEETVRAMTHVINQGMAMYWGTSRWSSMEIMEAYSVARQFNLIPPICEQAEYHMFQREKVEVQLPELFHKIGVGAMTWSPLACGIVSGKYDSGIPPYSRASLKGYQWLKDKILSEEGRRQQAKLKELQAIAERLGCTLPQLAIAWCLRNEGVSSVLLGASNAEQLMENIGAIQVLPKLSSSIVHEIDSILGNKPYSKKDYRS

[6] = target: Voltage-gated potassium channel subunit beta-2 (Rattus norvegicus) (UniProt P62483); assay: enhancers of rat Kvbeta2 NADPH turnover – biochemical, NADPH fluorescence, primary screen (AID 623;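 active = NADPH fluorescence slope more negative than the mean of all samples by about 3 SD, 99.7% confidence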;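 note: fluorescence intensity change per second fitted from 20 to 320 s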); details: Recombinant KvBeta, NADPH fluorescence decrease slope, 10 min; at 10 µM; stronger effect = lower value
[7] = target: Alpha-2C adrenergic receptor (Homo sapiens) (UniProt P18825); assay: compounds altering alpha2C-coupled GIRK flux – cell-based, HEK293 alpha2C/GIRK1/2, thallium flux, primary screen (AID 624;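 active = fluorescence slope after compound addition differing from the mean of all screened samples at 99.7% confidence, in either direction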;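 note: slope of fluorescence ratio to pre-addition baseline per second over 15 to 24 s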); details: thallium flux BTC fluorescence, at 10 µM, actives lie on both sides
Alpha-2C adrenergic receptor (Homo sapiens), sequence (P18825 whole entry, looked up): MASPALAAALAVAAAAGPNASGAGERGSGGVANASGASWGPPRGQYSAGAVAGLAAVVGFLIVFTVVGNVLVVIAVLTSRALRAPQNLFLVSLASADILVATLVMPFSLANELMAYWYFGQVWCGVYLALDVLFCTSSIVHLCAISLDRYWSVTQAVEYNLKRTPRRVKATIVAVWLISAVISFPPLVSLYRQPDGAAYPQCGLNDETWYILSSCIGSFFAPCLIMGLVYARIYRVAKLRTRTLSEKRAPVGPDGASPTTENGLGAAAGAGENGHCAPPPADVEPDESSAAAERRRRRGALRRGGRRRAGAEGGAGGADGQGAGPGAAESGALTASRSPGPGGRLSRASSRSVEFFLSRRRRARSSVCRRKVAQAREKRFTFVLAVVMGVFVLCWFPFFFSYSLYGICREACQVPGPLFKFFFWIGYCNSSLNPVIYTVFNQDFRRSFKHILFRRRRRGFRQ

[8] = inhibitors of larval lipid processing in zebrafish, primary screen, whole organism, PED6 fluorescence, gall bladder and intestine (AID 686;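 active = a full or partial loss of lipid-probe fluorescence in the fish gall bladder, intestine or both, judged by eye; inactive = no fluorescence loss, or compound toxic to the fish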;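 note: larvae 5 to 7 days old with five fish per well; signal comes from phospholipase A2 cleavage of quenched PED6 carried via bile; overnight exposure to compound and PED6 before scoring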); details: Zebrafish larvae PED6 lipid processing, fluorescence scoring
[9] = loss of swimming-algae plug formation – whole organism, Chlamydomonas reinhardtii, WT vs cilia-less mutant, absorbance, 96-well, primary screen (AID 463189); details: Chlamydomonas reinhardtii gravitaxis, OD600 absorbance, 2 days; at 10 µM; stronger effect = higher value;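 note: 0% = wild type cc124 cells in DMSO and 100% = ciliumless bld1 mutant cells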
[10] = target: Muscarinic acetylcholine receptor M4 (Homo sapiens) (UniProt P08173); assay: M4-linked GIRK flux change, two-sided – cell-based, HEK293 M4/GIRK, thallium flux, BTC-AM, M4 allosteric agonist project, primary screen (AID 625;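 active = fluorescence slope after compound addition differing from the mean of all tested samples at 99.7% confidence, mostly higher but some lower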;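 note: thallium influx through GIRK channels coupled to M4 in HEK293 cells with BTC-AM dye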); details: at 10 µM, actives lie on both sides
Muscarinic acetylcholine receptor M4 (Homo sapiens), sequence (P08173 whole entry, looked up): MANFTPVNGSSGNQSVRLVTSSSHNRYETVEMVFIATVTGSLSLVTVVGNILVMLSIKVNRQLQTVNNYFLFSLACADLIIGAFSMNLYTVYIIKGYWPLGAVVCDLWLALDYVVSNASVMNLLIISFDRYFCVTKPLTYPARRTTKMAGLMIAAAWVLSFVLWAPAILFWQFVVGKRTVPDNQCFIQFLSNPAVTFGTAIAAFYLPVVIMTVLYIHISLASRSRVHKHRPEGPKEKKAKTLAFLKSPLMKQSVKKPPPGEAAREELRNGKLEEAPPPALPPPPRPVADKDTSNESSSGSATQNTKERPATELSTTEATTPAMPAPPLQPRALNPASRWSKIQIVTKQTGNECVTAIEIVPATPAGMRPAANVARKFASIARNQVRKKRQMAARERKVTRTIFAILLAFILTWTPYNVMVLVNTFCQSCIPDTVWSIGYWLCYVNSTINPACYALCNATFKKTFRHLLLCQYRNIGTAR

[11] = measured here: cell density z-score
[12] = measured here: nuclear c-Myc green intensity z-score
[13] = measured here: nuclear pErk red intensity z-score, stronger effect = higher value

Compound	cell count [1]	inhibition [1]	inhibition [2]	nuclei count [2] [%]	z-score [3, 11]	z-score [3, 12]	z-score [3, 13]	inhibition [4]	fluorescence slope [5]	NADPH fluorescence slope [6]	slope [7]	outcome [8]	inhibition [9]	fluorescence slope [10]
COc1ccc(Cn2c(O)c(C=NCCCn3ccnc3)c(=O)[nH]c2=O)cc1	466	-0.7% (inactive)	54% (inactive)	81.9	-1.17	0.328	0.929	4.25% (inactive)	-0.443 (inactive)	-1.5e-05 (inactive)	0.00461 (inactive)	inactive	-4.22% (inactive)	–
Cn1c(O)c(C=NC2CCN(Cc3ccccc3)CC2)c(=O)n(C)c1=O	440	1% (inactive)	-22.6% (inactive)	136	0.0201	1.2	0.0643	4.25% (inactive)	-0.401 (inactive)	-1.9e-05 (inactive)	0.00599 (inactive)	inactive	0.967% (inactive)	–
CC(=NCCO)c1c(O)n(C)c(=O)n(C)c1=O	608	-15.1% (inactive)	-3.1% (inactive)	90.8	2.05	-1.46	-1.21	31% (inactive)	-0.432 (inactive)	-4.7e-06 (inactive)	0.00689 (inactive)	inactive	-8.68% (inactive)	–
CCOc1ccc(Cc2c(O)[nH]c(=O)[nH]c2=O)cc1	618	-8.4% (inactive)	-94.6% (inactive)	180	-2.58	1.33	1.61	3.56% (inactive)	-0.34 (inactive)	-3.4e-06 (inactive)	0.00464 (inactive)	inactive	18.5% (inactive)	–
CCC(=NCCOc1ccc(Cl)cc1)c1c(O)n(C)c(=O)n(C)c1=O	555	-7.6% (inactive)	-89.2% (inactive)	99.1	0.38	-2.81	0.837	13.2% (inactive)	-0.532 (inactive)	-0.00015 (inactive)	0.0044 (inactive)	inactive	19.1% (inactive)	–
CCCCC1(CN2CCCC2=O)C(=O)NC(=O)NC1=O	325	-24.8% (inactive)	-135% (inactive)	118	0.342	-1.01	-1.02	3.5% (inactive)	-0.467 (inactive)	1.5e-05 (inactive)	0.00649 (inactive)	inactive	32.8% (inactive)	–
O=c1[nH]c(=O)n(Cc2ccccc2)c(O)c1C=NCCN1CCNCC1	548	-7.6% (inactive)	-71.4% (inactive)	125	-0.72	0.623	-0.0503	7.93% (inactive)	-0.51 (inactive)	-3.8e-05 (inactive)	0.00654 (inactive)	inactive	-6.44% (inactive)	–
CCOc1ccc(-n2c(O)c(C=Nc3ccc(N(CC)CC)cc3)c(=O)[nH]c2=O)cc1	366	-4.7% (inactive)	-63.9% (inactive)	138	0.258	-1.14	0.567	14% (inactive)	-0.361 (inactive)	-0.000118 (inactive)	-0.0068 (active)	inactive	-4.04% (inactive)	–
C/C(Cl)=C/CC1(CN2CCCC2=O)C(=O)NC(=O)NC1=O	584	-2.5% (inactive)	-26.8% (inactive)	102	-1.18	1.93	0.656	-3.98% (inactive)	-0.484 (inactive)	-0.000274 (inactive)	0.00947 (inactive)	inactive	-13.6% (inactive)	–
COc1cccc(-n2c(O)c(C=NCCN3CCOCC3)c(=O)[nH]c2=O)c1	512	-1.1% (inactive)	-10.1% (inactive)	92.8	-1.1	2.1	0.315	-5.26% (inactive)	-0.386 (inactive)	-1.1e-05 (inactive)	0.00613 (inactive)	inactive	-13% (inactive)	–
CC(=O)C1(c2ccccc2)CCNCC1	472	0.5% (inactive)	-152% (inactive)	138	-0.428	0.195	0.843	7.93% (inactive)	-0.522 (inactive)	-4.6e-05 (inactive)	0.00442 (inactive)	inactive	14.1% (inactive)	–
C=CCC1(CN2CCCCCC2=O)C(=O)NC(=O)NC1=O	656	4% (inactive)	-118% (inactive)	148	-0.0973	0.0168	-1.06	11.3% (inactive)	-0.517 (inactive)	-6.8e-05 (inactive)	0.00505 (inactive)	inactive	-7.71% (inactive)	–
CCN(CC)CCN=Cc1c(O)n(CCc2ccccc2)c(=O)[nH]c1=O	479	7.8% (inactive)	-1.8% (inactive)	88.8	0.714	-0.47	-1.29	28% (inactive)	-0.368 (inactive)	9.5e-06 (inactive)	0.00625 (inactive)	inactive	-6.45% (inactive)	–
COCC(C)OC(=O)c1c(N)n(Cc2ccco2)c2nc3ccccc3nc12 (stereo unspecified)	433	-9.3% (inactive)	-115% (inactive)	147	-0.578	0.931	-0.00965	-11.9% (inactive)	-0.0512 (inactive)	-2.8e-07 (inactive)	0.0047 (inactive)	inactive	7.25% (inactive)	–
COCCOC(=O)c1c(N)n(Cc2ccco2)c2nc3ccccc3nc12	431	-13% (inactive)	-107% (inactive)	162	0.196	-0.0973	1.79	0.671% (inactive)	-0.0308 (inactive)	-7.2e-06 (inactive)	0.00535 (inactive)	inactive	15% (inactive)	–
CCCc1nc2ccccc2c(=O)n1-c1ccccc1OC	587	-5.2% (inactive)	-140% (inactive)	134	-0.589	-0.508	-0.325	-4.78% (inactive)	-0.375 (inactive)	-2e-05 (inactive)	0.00541 (inactive)	inactive	-2.29% (inactive)	–
CCCSP1(=S)NCCCO1 (stereo unspecified)	455	-11.8% (inactive)	-157% (inactive)	122	0.345	-0.499	-0.356	-2.07% (inactive)	-0.54 (inactive)	-7.2e-05 (inactive)	0.00464 (inactive)	inactive	20.8% (inactive)	–
CN1CCc2nc3sc(C#N)c(N)c3c(-c3cccs3)c2C1	596	-16.8% (inactive)	-65% (inactive)	165	0.586	-0.275	0.463	6.51% (inactive)	-0.362 (inactive)	-6e-05 (inactive)	0.00412 (inactive)	inactive	-2.74% (inactive)	–
CCOC(=O)[C@@]1(C#N)[C@@H]2C=CC(C(N)=O)=CN2[C@@H](C(N)=O)[C@@H]1c1cccc(Cl)c1	359	-11.1% (inactive)	-137% (inactive)	133	1.68	-1.47	-0.2	11.4% (inactive)	-0.368 (inactive)	-1e-05 (inactive)	0.00498 (inactive)	inactive	24.1% (inactive)	–
CCCCSP1(=S)NCCCO1 (stereo unspecified)	490	-12.8% (inactive)	-2.8% (inactive)	116	0.851	-1.48	-1.55	9.39% (inactive)	-0.465 (inactive)	-0.000374 (inactive)	0.00445 (inactive)	inactive	18.8% (inactive)	–
O=c1[nH]c(=O)n(-c2cccc(Cl)c2)c(O)c1C=NCCN1CCCCC1	506	1.5% (inactive)	-67.4% (inactive)	143	-0.817	1.06	1.7	15% (inactive)	-0.435 (inactive)	-5.4e-05 (inactive)	0.00582 (inactive)	inactive	-0.905% (inactive)	–
O=c1[nH]c(=O)n(Cc2ccco2)c(O)c1C=NCc1ccc2c(c1)OCO2	562	-4.8% (inactive)	50.7% (inactive)	148	-1.72	-1.79	-0.396	-8.76% (inactive)	-0.254 (inactive)	-1.2e-06 (inactive)	0.00624 (inactive)	inactive	18.3% (inactive)	–
O=c1[nH]c2ccccc2c(=O)n1-c1cccc(Cl)c1	545	-5.4% (inactive)	40% (inactive)	129	-1.11	2.35	0.728	-18.6% (inactive)	-0.461 (inactive)	-7e-06 (inactive)	0.00622 (inactive)	inactive	11.1% (inactive)	–
CCOc1ccccc1-n1c(O)c(C=Nc2ccc(N(CC)CC)cc2)c(=O)[nH]c1=O	588	-15.7% (inactive)	-43.1% (inactive)	85.2	2.24	-1.62	-0.873	6.04% (inactive)	-0.43 (inactive)	-9.6e-06 (inactive)	0.0078 (inactive)	inactive	7.21% (inactive)	–
COCCOC(=O)C1=C(N)Oc2c(c(=O)oc3ccccc23)[C@@]12C(=O)Nc1ccccc12	600	-9.7% (inactive)	-14.5% (inactive)	105	0.613	0.851	-1.5	-2.29% (inactive)	-0.499 (inactive)	2.1e-05 (inactive)	0.00465 (inactive)	inactive	-16.3% (inactive)	–
COC(=O)C(O)(c1ccc(NC(=O)c2ccco2)c(OC)c1)C(F)(F)F (stereo unspecified)	569	3.2% (inactive)	1% (inactive)	152	-0.555	0.637	1.11	-3.97% (inactive)	-0.43 (inactive)	-5.3e-05 (inactive)	–	inactive	0.634% (inactive)	0.00513 (inactive)
CN1CCc2nc(SCC(=O)OC(C)(C)C)c(C#N)cc2C1	606	-21.6% (inactive)	-56.3% (inactive)	178	-1.57	-0.211	0.501	16% (inactive)	-0.316 (inactive)	-4.7e-05 (inactive)	0.00437 (inactive)	inactive	102% (active)	–
